Each molecule was assayed against Muscarinic acetylcholine receptor M3 (Homo sapiens) (UniProt P20309) (assay: hM3 positive allosteric modulation, ACh fold-shift, SAR follow-up, selectivity assay for M4 PAM project, cell-based, analogs, calcium (AID 1929)). Details: hM3 cells, ACh CRC fold-shift, calcium mobilization; with ACh 0.1 µM; with compound at fixed dose; call rule not given here.
Muscarinic acetylcholine receptor M3 (Homo sapiens), sequence (P20309 whole entry, looked up): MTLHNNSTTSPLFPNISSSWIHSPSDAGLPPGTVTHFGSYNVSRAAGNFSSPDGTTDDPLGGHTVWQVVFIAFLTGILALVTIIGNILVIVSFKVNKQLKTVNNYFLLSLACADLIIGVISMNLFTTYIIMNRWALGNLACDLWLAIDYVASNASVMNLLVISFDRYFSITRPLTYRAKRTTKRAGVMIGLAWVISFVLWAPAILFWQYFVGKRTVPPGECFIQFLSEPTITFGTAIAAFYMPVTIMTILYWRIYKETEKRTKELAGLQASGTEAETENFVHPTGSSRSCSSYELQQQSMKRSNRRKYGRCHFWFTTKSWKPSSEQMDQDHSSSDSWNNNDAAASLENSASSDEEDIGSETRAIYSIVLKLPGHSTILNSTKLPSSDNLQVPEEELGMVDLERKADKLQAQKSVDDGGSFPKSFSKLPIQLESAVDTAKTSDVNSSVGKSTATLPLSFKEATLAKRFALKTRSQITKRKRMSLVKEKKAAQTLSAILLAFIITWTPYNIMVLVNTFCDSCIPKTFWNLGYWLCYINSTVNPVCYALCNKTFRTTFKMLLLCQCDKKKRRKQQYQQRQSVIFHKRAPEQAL

ACh response, % max, inactive:
Cc1cc(OCc2ccncc2)nc2sc(C(=O)NCc3cc(F)ccc3F)c(N)c12 96.3
Cc1cc(OCc2ccncc2)nc2sc(C(=O)NCc3cccc(F)c3F)c(N)c12 94.7
Cc1cc(OCCN2CCOCC2)nc2sc(C(=O)NC(C)(C)C)c(N)c12 96.8
COc1ccc(CNC(=O)c2sc3nc(OCc4ccncc4)cc(C)c3c2N)cc1 90.1
